Bioassay records deposited in PubChem BioAssay by National Center for Advancing Translational Sciences (NCATS).
HT1080NT lethal = kills 2HG-producing HT-1080-NT fibrosarcoma cells. HT-1080-NT fibrosarcoma viability, CellTiter-Glo ATP luminescence, 48 h. Potency, µM (doses to about 46.1 µM), usual class: cytotoxic. 1.6% of 360,000 active. AID 686970;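 note: NT is the 2HG producing partner of a matched IDH1 knockdown line; nearly all actives have a fitted effect of over 55% in size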
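750 cells/well, RPMI + 5% FBS; 2 h settle, compound pin-transfer, 48 h at 37 degrees C. CellTiter-Glo 10 min RT, luminescence. Normalized to DMSO and media-only wells.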
IL-1B inflam inh = inhibitors of inflammasome signaling (IL-1 beta secretion); THP-1 LPS/ATP IL-1B secretion, AlphaLISA, 16 h; stronger effect = lower value; activity change, % at 57.5 µM; 4.7% of 360,000 active; AID 743279; in the data active = activity change below about -50%; inconclusive = mostly about -30% to -49%
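THP-1 cells pretreated 1 hr with compounds (up to 57.5 uM final), then stimulated with LPS (250 ng/mL final) plus ATP (1.25 mM final); secreted IL-1B measured by AlphaLISA after 16 hr, decreased signal indicating inhibition.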
HT1080 IDH1KD tx = toxicity to HT-1080 IDH1 knockdown cells (counter line); 2% of 360,000 active; Potency, µM (series often up to 46.1 µM), hits mostly cytotoxic; HT-1080 IDH1 knockdown viability, ATP luminescence, 48 h
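HT-1080-IDH1KD cells (IDH1 knocked down), 750/well in RPMI with 5% FBS, treated with compound 48 h at 37 degrees C. Viability by CellTiter-Glo luminescence, normalised to DMSO and no-cell wells; concentration-response curves classed.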
ELG1 DNA repair = inhibitors of ELG1-dependent DNA repair in HEK293T cells; HEK293T ELG1-luciferase reporter, luminescence, 16 h; DNA damage induced by 5-fluorouridine; Potency, µM (series often up to 46.1 µM), actives largely listed as inhibitors; 2.3% of 330,000 active; note: nearly all actives have a fitted effect of over 55% in size
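DMSO vehicle served as the neutral condition. Each well held 2,000 cells given 5-fluorouridine plus compound; after 16 hr at 37 °C/5% CO2, ONE-Glo was added and luciferase measured 30 min later.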
TDP1 cell noCPT = qHTS for Inhibitors of human tyrosyl-DNA phosphodiesterase 1 (TDP1): qHTS in cells in absence of CPT | DT40 Tdp1-/- hTDP1 cells, no CPT, ATP luminescence, 48 h | Potency, µM (series often up to 46.2 µM), most hits filed as inhibitors | 15% of 420,000 active; note: nearly all actives have a fitted effect of over 55% in size
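Compound effects on proliferation are scored in DT40 Tdp1-/-;hTDP1 cells in the absence of CPT. ATP levels (CellTiter-Glo luminescence) are recorded after a ≥48 hr, 37 °C incubation.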
TDP1 cell CPT = DT40-hTDP1 cell growth loss with CPT. chicken DT40 Tdp1-/-;hTDP1 cells + 20 nM CPT, ATP luminescence, 48 h. Potency, µM (doses to about 46.2 µM), most hits filed as inhibitors. 12% of 420,000 active; note: nearly all actives have a fitted effect of over 55% in size
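Chicken DT40 Tdp1-/- cells stably complemented with human TDP1 were seeded at 400 cells/well in medium containing 20 nM camptothecin, exposed to pin-transferred compounds, and grown at 37 °C for at least 48 hr. Viability was read as ATP luminescence.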
A number is an active result. The list is not random: actives were taken first. Their share in the collection is about 19%. Unless noted, calls come from the whole dose curve; as a rule, active = well fitted curve in the direction sought with a large enough effect; inconclusive = small, poorly fitted or top-dose-only effect, or another doubt; inactive = no such curve, though single readings can be large; an effect the other way counts as inactive or inconclusive.

Screening CC1(C(=O)Nc2cccc(C(F)(F)F)c2)Cc2ccccc2C(=O)O1 (stereo unspecified) returned TDP1 cell noCPT inactive and TDP1 cell CPT inactive.
CN(C)c1ccc(N=NS(=O)(=O)O)cc1 was read as TDP1 cell noCPT 24µM and TDP1 cell CPT 22µM.
O=c1c2ccccc2nc(N/N=C/c2ccc(O)cc2)n1O was read as HT1080NT lethal inactive, IL-1B inflam inh inactive, HT1080 IDH1KD tx inactive, ELG1 DNA repair inconclusive, TDP1 cell noCPT inactive and TDP1 cell CPT inconclusive.
Screening O=C(NCc1ccc2c(c1)OCO2)c1ccc2c(c1)N(Cc1c(F)cccc1Cl)C(=O)CS2 returned HT1080NT lethal inactive, IL-1B inflam inh inactive, HT1080 IDH1KD tx inactive, ELG1 DNA repair inconclusive, TDP1 cell noCPT 23µM and TDP1 cell CPT inconclusive.
`CCc1ccc(NC(=O)COc2ccc(F)cc2C(=O)c2cnn(-c3ccccc3)c2)cc1` gave HT1080NT lethal inactive, IL-1B inflam inh inactive, HT1080 IDH1KD tx inactive, ELG1 DNA repair inconclusive, TDP1 cell noCPT inconclusive and TDP1 cell CPT inconclusive.
For COCCNC(=O)Cn1nc(N2CCN(c3ccccc3OC)CC2)ccc1=O the results were TDP1 cell noCPT inactive and TDP1 cell CPT inactive.
For CC[C@@]1(C(=O)OC)N[C@H](CN(C)C(=O)Nc2ccc(C)cc2)[C@@H]2C(=O)N(C)C(=O)[C@@H]21 the results were HT1080NT lethal inactive, IL-1B inflam inh inactive, HT1080 IDH1KD tx inactive, ELG1 DNA repair inactive, TDP1 cell noCPT inactive and TDP1 cell CPT inactive.
For Cc1cc(N/N=C/c2ccccc2Br)nc2ccccc12 the results were HT1080NT lethal inactive, IL-1B inflam inh inactive, HT1080 IDH1KD tx inactive, ELG1 DNA repair inconclusive, TDP1 cell noCPT inconclusive and TDP1 cell CPT inconclusive.
`COc1ccc(N2CCN(C(=O)C3CCC(Cn4c(=S)[nH]c5ccccc5c4=O)CC3)CC2)cc1` (stereo unspecified) gave HT1080NT lethal inactive, IL-1B inflam inh inactive, HT1080 IDH1KD tx inactive, ELG1 DNA repair inconclusive, TDP1 cell noCPT 23.1µM and TDP1 cell CPT 14.6µM.
Screening O=C(Nc1ccccc1)Nc1ccc(Br)c(Cl)c1 returned HT1080NT lethal inactive, IL-1B inflam inh inconclusive, HT1080 IDH1KD tx inactive, ELG1 DNA repair inactive, TDP1 cell noCPT 16.4µM and TDP1 cell CPT inconclusive.
For COCCNc1nc(NCc2cccc(OC)c2)c2sccc2n1 the results were HT1080NT lethal inactive, IL-1B inflam inh inactive, HT1080 IDH1KD tx inactive, TDP1 cell noCPT 18µM and TDP1 cell CPT 15µM.
O=C(Nc1nc(-c2ccc(S(=O)(=O)N3CCCC3)cc2)cs1)c1cccs1 was read as HT1080NT lethal inactive, IL-1B inflam inh inconclusive, HT1080 IDH1KD tx inactive, ELG1 DNA repair 8.2µM, TDP1 cell noCPT 15µM and TDP1 cell CPT inconclusive.
For COc1ccc(OC(C)c2nc3ccccc3[nH]2)cc1 (stereo unspecified) the results were TDP1 cell noCPT inconclusive and TDP1 cell CPT inactive.
For CCCCCCN1C=C/C(=C\C=C(C#N)C#N)c2ccccc21 the results were HT1080NT lethal inactive, IL-1B inflam inh inactive, HT1080 IDH1KD tx inactive, ELG1 DNA repair inconclusive, TDP1 cell noCPT 23µM and TDP1 cell CPT inconclusive.
Screening Cc1ccc(NC(=O)c2ccc([N+](=O)[O-])o2)c(C)c1 returned HT1080NT lethal inactive, IL-1B inflam inh -68, HT1080 IDH1KD tx inconclusive, ELG1 DNA repair inactive, TDP1 cell noCPT inconclusive and TDP1 cell CPT 23µM.
COc1ccc(C[C@@H]2CN3C(=NC[C@@H]3Cc3ccc(O)cc3)N2C[C@H](C)NC(=O)CCC2CCCCC2)cc1 was read as HT1080NT lethal inactive, IL-1B inflam inh inconclusive, HT1080 IDH1KD tx inactive, ELG1 DNA repair inactive, TDP1 cell noCPT 5.2µM and TDP1 cell CPT 5.8µM.
